In PubChem BioAssay AID1159580 (chemical genetic matrix, 2015):
Values joined by “and” are separate entries in the source; they are usually repeats but may differ in a detail not shown here. Equal values may be shown once. Among all 5,500 compounds or so, about 2,000 (36%) were called active. Inconclusive results (about 18%) are left out. No stated cut-off is given here; in the data, active means normalized growth mostly below about 0.91 (no sharp cut-off); inconclusive means no clear call, values can overlap the other calls; inactive means mostly above about 0.92. The list shows a part of the results.

Experiment: chemical genetic growth profiling, strain panel (AID 1159580);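 further: tested at 20 µM; growth read once vehicle control cultures reached saturation at 30 °C; 1 = growth at the plate median or of vehicle wells; lower values mean less growth of the strain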
Details: S. cerevisiae deletion strains, growth OD

Measured: normalized growth

Cc1cc(C(C)(C)C)cc(C)c1CC1=NCCN1
inactive: locus YAL013W, strain DEP1, hits give low values 1.02 and 0.999 | locus YAL021C, strain ccr4, hits give low values 0.987 | locus YAL026C, strain drs2, hits give low values 0.986 | locus YAL030W, strain snc1, hits give low values 1 | locus YAL040C, strain CLN3, hits give low values 0.976 | locus YBL061C, strain skt5, hits give low values 0.999 | locus YBR009C, strain hhf1, hits give low values 0.957 | locus YBR021W, strain FUR4, hits give low values 1.02 | locus YBR023C, strain chs3, hits give low values 1.01 | locus YBR171W, strain sec66, hits give low values 1.01 | locus YBR229C, strain ROT2, hits give low values 1.01 | locus YBR231C, strain swc5, hits give low values 1 | locus YBR279W, strain paf1, hits give low values 0.993 | locus YCL011C, strain gbp2, hits give low values 0.988 | locus YCL016C, strain dcc1, hits give low values 0.99 | locus YCL029C, strain bik1, hits give low values 1.01 | locus YCL061C, strain MRC1 (second series), hits give low values 0.999 | locus YCL061C, strain MRC1, hits give low values 1.02 | locus YCL069W, strain vba3, hits give low values 1 | locus YCR088W, strain abp1, hits give low values 0.996 | locus YDL005C, strain med2, hits give low values 1.01 | locus YDL035C, strain GPR1, hits give low values 1.03 | locus YDL040C, strain nat1, hits give low values 1 | locus YDL074C, strain BRE1, hits give low values 1.02 | locus YDL101C, strain DUN1, hits give low values 1.01 | locus YDL134C, strain PPH21, hits give low values 1.02 | locus YDL185W, strain tfp1, hits give low values 1.01 | locus YDL192W, strain arf1, hits give low values 1.01 | locus YDR001C, strain nth1, hits give low values 1.01 | locus YDR069C, strain doa4, hits give low values 1.02 | locus YDR101C, strain arx1, hits give low values 1 | locus YDR137W, strain rgp1, hits give low values 0.994 | locus YDR150W, strain NUM1, hits give low values 1.02 | locus YDR159W, strain sac3, hits give low values 0.941 | locus YDR162C, strain NBP2, hits give low values 1.01 | locus YDR195W, strain ref2 1.01 | locus YDR297W, strain sur2, hits give low values 1 | locus YDR318W, strain mcm21, hits give low values 0.995 | locus YDR334W, strain swr1, hits give low values 0.993 | locus YDR335W, strain msn5, hits give low values 0.999 | locus YDR363W, strain ESC2, hits give low values 1 | locus YDR388W, hits give low values 1 | locus YDR392W, strain spt3, hits give low values 0.926 | locus YDR502C, strain sam2, hits give low values 0.998 | locus YEL003W, strain gim4, hits give low values 1.01 | locus YEL037C, strain rad23, hits give low values 1 | locus YEL061C, strain CIN8 (second series), hits give low values 0.997 | locus YEL061C, strain CIN8, hits give low values 1.02 | locus YER002W, strain NOP16, hits give low values 1 | locus YER015W, strain faa2, hits give low values 0.998 | locus YER016W, strain bim1, hits give low values 0.973 | locus YER110C, hits give low values 0.994 | locus YER111C, strain swi4, hits give low values 1 | locus YER155C, strain BEM2 (second series), hits give low values 1.02 | locus YER155C, strain BEM2, hits give low values 1.01 | locus YER167W, strain BCK2, hits give low values 1.01 | locus YFR010W, strain ubp6, hits give low values 1.02 | locus YGL078C, strain dbp3, hits give low values 1 | locus YGL086W, strain mad1, hits give low values 1 | locus YGL167C, strain pmr1, hits give low values 1 | locus YGL173C, strain kem1, hits give low values 1.02 | locus YGL227W, strain vid30, hits give low values 1 | locus YGL240W, strain doc1, hits give low values 1.03 | locus YGL248W, strain PDE1, hits give low values 1 | locus YGL253W, strain hxk2, hits give low values 0.977 | locus YGR078C, strain PAC10, hits give low values 1.01 | locus YGR135W, strain pre9, hits give low values 1 | locus YGR229C, strain SMI1, hits give low values 1.02 | locus YGR252W, strain gcn5, hits give low values 0.951 | locus YHR013C, strain ard1, hits give low values 0.971 | locus YHR027C, strain rpn1, hits give low values 0.993 | locus YHR030C, strain SLT2, hits give low values 1.02 and 1.01 | locus YHR079C, strain IRE1 (second series), hits give low values 0.995 | locus YHR079C, strain IRE1, hits give low values 1.01 | locus YHR094C, strain hxt1, hits give low values 1 | locus YHR129C, strain ARP1, hits give low values 1.01 | locus YHR142W, strain chs7, hits give low values 1.02 | locus YHR200W, strain rpn10, hits give low values 1 | locus YIL066C, strain RNR3, hits give low values 1.02 | locus YIL073C, strain SPO22, hits give low values 1.04 | locus YIL125W, strain kgd1, hits give low values 0.997 | locus YIR030C, strain dcg1, hits give low values 1 | locus YJL092W, strain hpr5, hits give low values 1.02 | locus YJL095W, strain BCK1 (second series), hits give low values 1.01 | locus YJL095W, strain BCK1, hits give low values 1.01 and 0.982 | locus YJL115W, strain asf1, hits give low values 0.985 | locus YJL129C, strain trk1, hits give low values 1.02 | locus YJL134W, strain LCB3, hits give low values 1.01 | locus YJL154C, strain vps35, hits give low values 1.01 | locus YJL164C, strain tpk1, hits give low values 0.98 | locus YJL166W, strain qcr8, hits give low values 1.03 | locus YJL168C, strain set2, hits give low values 0.998 | locus YJL187C, strain SWE1 (second series), hits give low values 1.03 | locus YJR043C, strain POL32, hits give low values 1 | locus YJR066W, strain TOR1, hits give low values 0.937
